Screening results deposited in PubChem BioAssay by The Scripps Research Institute Molecular Screening Center.
ADAM10 inh: human ADAM10 inhibitors, primary screen, biochemical, QFRET, HTS; recombinant ADAM10, EDANS/DABCYL FRET peptide cleavage, 3 h; inhibition, % at 7 µM; 370,000 compounds, 0.62% hits; AID 720582, 2013;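 active = inhibition above a per-campaign cutoff equal to the mean of compounds falling between control-based bounds plus 3 SD, cut at about 20% in these data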;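 note: 0% = DMSO wells while the 100% control is not disclosed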
ADAM17 inh: ADAM17 inhibitors, primary screen, biochemical, QFRET. Disintegrin and metalloproteinase domain-containing protein 17 (Homo sapiens), P78536. recombinant ADAM17, EDANS/DABCYL FRET peptide cleavage. inhibition, % at 6.95 µM. 370,000 compounds, 0.83% hits;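 active = inhibition above the mean of compounds lying between control limits plus 3 SD, set per campaign, cut at about 8.5% in these data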;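 note: 0% = DMSO-only wells as the low control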
Target sequence (P78536 215-824 limits assumed): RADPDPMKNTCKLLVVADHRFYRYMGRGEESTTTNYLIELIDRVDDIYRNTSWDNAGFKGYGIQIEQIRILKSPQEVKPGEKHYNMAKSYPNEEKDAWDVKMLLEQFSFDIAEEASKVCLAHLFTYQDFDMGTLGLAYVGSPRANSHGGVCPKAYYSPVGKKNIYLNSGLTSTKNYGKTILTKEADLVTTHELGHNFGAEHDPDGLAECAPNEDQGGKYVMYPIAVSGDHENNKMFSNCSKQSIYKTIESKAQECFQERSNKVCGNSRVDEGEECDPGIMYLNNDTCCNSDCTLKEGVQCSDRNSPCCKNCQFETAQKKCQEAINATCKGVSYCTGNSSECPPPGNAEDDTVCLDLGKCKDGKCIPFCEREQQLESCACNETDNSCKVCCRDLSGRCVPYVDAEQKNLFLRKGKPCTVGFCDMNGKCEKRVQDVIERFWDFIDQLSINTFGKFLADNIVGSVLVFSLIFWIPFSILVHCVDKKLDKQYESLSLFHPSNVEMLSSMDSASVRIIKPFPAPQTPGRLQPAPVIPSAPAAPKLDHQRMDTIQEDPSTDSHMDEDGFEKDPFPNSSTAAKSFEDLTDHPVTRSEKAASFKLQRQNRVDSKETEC
KLK7 zymogen act: proKLK7 zymogen activators, primary screen, biochemical, fluorescence intensity. AID 652039, 2013. purified proKLK7, EDANS-DABCYL substrate fluorescence; 100% is mature enzyme control, 0% vehicle. Kallikrein-7 (Homo sapiens), P49862. 370,000 compounds, 0.9% hits. activation, % at 7 µM;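 active = activation above the mean of all tested compounds plus 3 SD, computed per campaign excluding outliers beyond control limits, cut at about 13% in these data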
PLC-gamma1 inh: PLC-gamma1 enzyme inhibitors, primary screen, biochemical, fluorescence, purified enzyme | 1-phosphatidylinositol 4,5-bisphosphate phosphodiesterase gamma-1 (Homo sapiens), P19174 | fluorogenic substrate | inhibition, % at 12.2 µM | 370,000 compounds, 0.84% hits | AID 720700, 2013; in the data active = inhibition above about 9.5%
PLCb3 inh: human PLC-beta3 inhibitors, primary screen, biochemical, fluorescence. 1-phosphatidylinositol 4,5-bisphosphate phosphodiesterase beta-3 (Homo sapiens), Q01970. Purified PLC-beta3, fluorogenic substrate. inhibition, % at 12.2 µM. 370,000 compounds, 0.18% hits. AID 720704, 2013; in the data active = inhibition above about 11%;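 note: 0% = median of compound wells on plate and 100% = full blocker control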
KLK7 act conf: proKLK7 zymogen activators, confirmation, biochemical, fluorescence intensity, triplicate; 3,200 compounds, 68% hits; purified proKLK7, EDANS-DABCYL substrate fluorescence; scaled: vehicle 0, mature enzyme 100; AID 686949, 2013; activation, % at 7 µM; shares compounds with KLK7 zymogen act;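 active = activation, as change over the incubation, above the mean of all tested compounds plus 3 SD, cut at about 13% in these data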
EDANS interfere: EDANS-DABCYL substrate optical interference, artefact control for kallikrein-7 zymogen activator project, biochemical, fluorescence intensity, high throughput; 3,200 compounds, 80% hits; shares compounds with KLK7 zymogen act; no enzyme, 4 h; solvent 0%, active enzyme control 100%; activation, % at 7 µM;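 active = activation above the all-compound mean plus 3 SD, ignoring values outside control-based bounds, cut at about 4.8% in these data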;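 note: value is the 4 h activation minus the activation read at time zero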
K7 EDANS ctr: optically interferes with EDANS-DABCYL fluorescence, kallikrein-7 activator counter-screen. shares compounds with KLK7 zymogen act. 250 compounds, 20% hits. EDANS-DABCYL peptide fluorescence interference, no enzyme. AID 720493. EC50, µM;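 active = compounds that raise the fluorescence signal in this interference counterscreen, with EC50 at or below 10 µM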;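 note: intact quenched peptide substrate alone read at 355 nm excitation and 520 nm emission; signal is fluorescence gain from T0 to T4 after four hours at room temperature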
* marks the source's active call; other numbers are inactive results; i = inactive; . = not tested or not shown. Most compounds without a hit are left out; they make up all but 2.9% or so of the library.

SMILES	ADAM10 inh	ADAM17 inh	KLK7 zymogen act	PLC-gamma1 inh	PLCb3 inh	KLK7 act conf	EDANS interfere	others
CNc1cncc(-c2ccc(S(C)(=O)=O)cc2)n1	i	i	85*	i	i	66*	65*
O=C(COC(=O)c1ccccc1NCCO)Nc1cccc(S(=O)(=O)NC2=NCCCCC2)c1	i	-470	17*	i	i	0	-4
Cc1cc(=O)oc2c(CN3CCN(C)CC3)c(O)c(Cl)cc12	i	i	58*	i	i	76*	77*
COC1=C[C@H](C(=O)NCCOC(C)=O)[C@H](C)[C@@H](c2ccccc2)CC1=O	-4	-2	1	-5	-7	.	.
CCc1c(C)c(C#N)c2nc3ccccc3n2c1NCCCN(C)C	-106	-29	4	-87	-108	.	.
COc1ccccc1C(=O)Nc1nc(-c2ccc(S(=O)(=O)N3CCOCC3)cc2)cs1	-8	3	-13	-22	-26	.	.
COc1cc(O)c(C(=O)O)c(CCc2ccccc2)c1	3	0	1	-4	-6	.	.
O=Cc1c(Cl)nc2ccccn2c1=O	-43	-17	42*	-17	-26	22*	20*
Cc1nn(-c2ccccn2)c2nc(-c3cccs3)cc(C(=O)N3CCOCC3)c12	i	i	23*	i	i	32*	26*	K7 EDANS ctr=>70
CCS(=O)(=O)Nc1ccc(-c2nc3cccnc3s2)cc1	i	i	64*	i	i	60*	68*
CCNC(=O)COC(=O)c1cc(-c2ccco2)nc2ccccc12	-456	-157	121*	i	i	17*	19*
O=c1cccc2n1Cc1cc3ccccc3nc1-2	i	i	47*	i	i	60*	69*
COc1ccc(CSC2=C(C#N)C(=O)NC3(CCCCC3)S2)cc1	-6	1	0	3	2	.	.
COc1cc2c(cc1OC)C(COc1ccc([N+](=O)[O-])cc1)NCC2 (stereo not given)	-172	-44	14*	-116	-179	0	-1
Cc1cc(C)c2c(N)c(C(=O)NN3CC(=O)N(c4cccc(Cl)c4)CC3=O)sc2n1	-141	-48	13*	-225	-291	5	-3
COc1ccccc1N1C(=O)S/C(=C\c2cc(C)n(C)c2C)C1=O	1	1	24*	-24	-23	32*	80*
COC(=O)Cc1c(C)c2cc(Cl)c(OC(=O)c3ccco3)cc2oc1=O	i	i	88*	i	i	397*	432*
COc1ccc(-c2cc(C(=O)N(C)CC(=O)Nc3ccccc3C(F)(F)F)c3ccccc3n2)cc1OC	-78	-18	14*	-220	-279	2	9.0*
COc1cccc(OC)c1C(=O)Nc1ccc(S(=O)(=O)Nc2ncccn2)cc1	-1	-2	0	1	-6	.	.
CSc1ncc(Cl)c(C(=O)NCc2cccnc2)n1	4	-1	0	1	6	.	.
CCc1cc(=O)oc2cc(OC(=O)c3ccco3)ccc12	i	i	353*	i	i	788*	761*
O=C1CCCN2N=C(SCC(=O)N3CCCCC3)SC2=N1	-3	-9	0	0	-9	.	.
CCOC(=O)CCCc1c[nH]c2ccccc12	-6	-4	0	-3	-2	.	.
O=C(COC(=O)CCSc1ccccc1)Nc1ccc(F)cc1Cl	7	7	0	4	1	.	.
CCOCCC(=O)Nc1ccc2c(c1)c(=O)n(C)n2CC=C(C)C	i	-457	26*	-277	-357	15*	17*
SMILES	ADAM10 inh	ADAM17 inh	KLK7 zymogen act	PLC-gamma1 inh	PLCb3 inh	KLK7 act conf	EDANS interfere	others
O=C(NCc1ccccn1)c1cc(-c2ccc(-c3ccccc3)cc2)nc2ccccc12	i	-289	-49	-389	i	.	.
CCc1cc(=O)oc2c3c(cc(OCC(=O)NCCC(=O)O)c12)OC(C)(C)CC3	i	i	33*	i	i	76*	82*
CCOc1c2ccc(C(=O)NCCc3ccc(C)cc3)cc2nn1CC	i	-223	-8	-375	i	.	.
Cc1onc(-c2c(F)cccc2Cl)c1C(=O)N1CCCC1	-10	-3	1	4	3	.	.
COc1ccc(S(=O)(=O)Nc2cccc3c2O[C@H](CN(C)C(=O)Nc2ccccc2)[C@@H](C)CN([C@H](C)CO)C3=O)cc1	-13	-6	1	-2	-3	.	.
CN(C)CC(c1ccccc1)c1ccccc1	2	2	0	0	-6	.	.
Cc1ccc2cc3cc(C(=O)NCCCN4CCCC4=O)oc3nc2c1	i	i	17*	-267	-406	9	7.5*
COc1ccc(/C=C/C(=O)c2ccccc2)cc1COc1ccccc1F	0	-1	263*	-2	-3	-17	80*
COC(=O)COc1cc(C)cc2oc(=O)c(CC(=O)OC)c(C)c12	i	-180	74*	-267	-313	97*	99*
O=C(Nc1nc2ccccc2s1)c1cc(-c2ccco2)nc2ccccc12	-335	-105	9	-380	-483	.	.
CCOC(=O)C1=NN(c2ccccc2)C2C(=O)N(c3ccccc3OC)C(=O)C12 (stereo not given)	-20	-7	19*	-314	-331	3	0
O=C(O)c1ccccc1NC1CCCCC1NS(=O)(=O)c1ccccc1 (stereo not given)	-239	-72	-1	-74	-130	.	.
O=C(COC(=O)c1ccccc1)Nc1cc(Cl)ccc1Oc1ccccc1	4	1	0	-2	-3	.	.
COc1cccc(NC(=O)C(=O)NCC2CCCN2S(=O)(=O)c2cccs2)c1 (stereo not given)	-4	-2	0	-1	1	.	.
Cc1cc(C(=O)N(C2CCCCC2)C2CCCCC2)no1	-3	-5	0	3	-2	.	.
CCCCCC(O)C=CC1C(O)CC(O)C1CC=CCCCC(=O)O (stereo not given)	-6	-1	-1	2	0	.	.
COc1cc2c(cc1OC)CN(C(=O)CN1CCN(S(=O)(=O)c3ccccc3Br)CC1)CC2	-190	-57	30*	-186	-278	1	0
